The nature of assay [1]: qHTS assay to identify small molecule antagonists of the glucocorticoid receptor (GR) signaling pathway - cell viability counter screen (AID 720693). Also: nearly all actives have a fitted effect of over 55% in size. Also: potency is read from the fitted curve at half-maximal effect.
A short description of assay [2]: qHTS assay for identifying genotoxic compounds that show differential cytotoxicity against isogenic chicken DT40 cell lines with known DNA damage response pathways - wild type cell line (AID 743012). Also: nearly all actives have a fitted effect of over 60% in size. Also: potency is read from the fitted curve at half-maximal effect. In short, it runs like this:
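Cells (DT40 wild type, 300/well) are treated with DMSO-dissolved compounds after a ~0.5 h pre-incubation and kept 40 h at 37 C/5% CO2. Viability is then measured by CellTiter-Glo luminescence following 30 min at room temperature.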
Background: qHTS replaces the single test concentration by a dilution series.

Assay [3] is described as follows: qHTS assay for identifying genotoxic compounds that show differential cytotoxicity against isogenic chicken DT40 cell lines with known DNA damage response pathways - Rev3 mutant cell line (AID 743014). Also: nearly all actives have a fitted effect of over 55% in size. Also: potency is read from the fitted curve at half-maximal effect.
Assay [4] is described as follows: qHTS assay for identifying genotoxic compounds that show differential cytotoxicity against isogenic chicken DT40 cell lines with known DNA damage response pathways - Rad54/Ku70 mutant cell line (AID 743015). Also: nearly all actives have a fitted effect of over 60% in size. Also: potency is read from the fitted curve at half-maximal effect.
A short description of assay [5]: qHTS assay to identify small molecule antagonists of the androgen receptor (AR) signaling pathway - cell viability counter screen (AID 743033; also: nearly all actives have a fitted effect of over 45% in size; also: potency is read from the fitted curve at half-maximal effect).
In assay [6] the target is Androgen receptor (Homo sapiens) (UniProt P10275). The assay is described as follows: qHTS assay to identify small molecule agonists of the androgen receptor (AR) signaling pathway (AID 743036; active = well fitted activation curve with a large enough effect in the signal ratio in the repeat runs, with a control signal flat, not every such curve was filed as active; the % refers to the signal ratio). In short, it runs like this: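 Fluorescence from a beta-lactamase FRET substrate served as read-out in AR-UAS-bla GripTite HEK293 cells. Cells were treated with DMSO-dissolved compounds for 16 h at 37C, then with LiveBLAzer B/G substrate for 2 h at room temperature.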
Sequence of Androgen receptor (Homo sapiens) (P10275 whole entry, looked up): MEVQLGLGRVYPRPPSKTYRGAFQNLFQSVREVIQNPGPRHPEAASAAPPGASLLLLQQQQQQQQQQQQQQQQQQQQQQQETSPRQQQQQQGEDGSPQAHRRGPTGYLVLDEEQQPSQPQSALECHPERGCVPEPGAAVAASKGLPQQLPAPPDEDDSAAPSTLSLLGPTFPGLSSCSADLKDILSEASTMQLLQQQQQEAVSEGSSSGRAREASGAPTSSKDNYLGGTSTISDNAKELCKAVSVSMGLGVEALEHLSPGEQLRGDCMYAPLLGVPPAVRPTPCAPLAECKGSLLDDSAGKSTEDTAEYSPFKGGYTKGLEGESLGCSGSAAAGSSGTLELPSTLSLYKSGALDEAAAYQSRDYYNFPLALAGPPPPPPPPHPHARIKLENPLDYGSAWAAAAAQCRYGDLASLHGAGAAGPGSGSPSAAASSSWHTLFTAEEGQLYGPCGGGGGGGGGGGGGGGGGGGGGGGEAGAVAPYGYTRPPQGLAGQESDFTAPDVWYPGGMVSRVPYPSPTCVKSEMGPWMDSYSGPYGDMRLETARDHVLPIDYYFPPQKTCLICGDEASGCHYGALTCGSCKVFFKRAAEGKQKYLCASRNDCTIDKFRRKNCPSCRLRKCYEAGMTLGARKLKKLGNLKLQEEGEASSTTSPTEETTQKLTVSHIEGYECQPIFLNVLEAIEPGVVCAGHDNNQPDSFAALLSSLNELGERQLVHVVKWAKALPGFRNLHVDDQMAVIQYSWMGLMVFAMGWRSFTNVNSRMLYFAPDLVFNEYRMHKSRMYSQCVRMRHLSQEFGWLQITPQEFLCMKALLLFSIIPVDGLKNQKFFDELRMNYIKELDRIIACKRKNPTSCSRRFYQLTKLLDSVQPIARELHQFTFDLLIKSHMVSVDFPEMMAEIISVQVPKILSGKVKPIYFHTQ

For assay [7] the target is unchanged. The assay is described as follows: qHTS assay to identify small molecule agonists of the androgen receptor (AR) signaling pathway using the MDA cell line (AID 743040; also: nearly all actives have a fitted effect of over 20% in size). In short, it runs like this: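 MDA-kb2 breast carcinoma cells carrying MMTV-luciferase (responsive to AR and GR), plated 5 h then treated 16 h with compounds at 37C, 0% CO2. Read-out was ONE-Glo luminescence after 30 min at room temperature.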

Assay [8] can be described thus: qHTS assay to identify small molecule antagonists of the androgen receptor (AR) signaling pathway using the MDA cell line - cell viability counter screen (AID 743041; also: nearly all actives have a fitted effect of over 45% in size; also: potency is read from the fitted curve at half-maximal effect). Summed up:
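MDA-kb2 AR-luc cells (MMTV-luciferase, AR/GR responsive) treated with compounds plus R1881 agonist for 16 h at 37C. CellTiter-Fluor added at 15.5 h; fluorescence read after 30 min in the same wells.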

The target in assay [9] is Androgen receptor (Homo sapiens) (UniProt P10275). The assay is described as follows: qHTS assay to identify small molecule antagonists of the androgen receptor (AR) signaling pathway using the MDA cell line (AID 743042; also: nearly all actives have a fitted effect of over 55% in size). In short, it runs like this:
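MDA-kb2 breast carcinoma cells carrying MMTV-luciferase (AR/GR responsive) were co-treated with compounds and the agonist R1881 for 16 h at 37C. Inhibition read as ONE-Glo luminescence; CellTiter-Fluor fluorescence measured in parallel for cytotoxicity.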

Assay [10] in a line: qHTS assay to identify small molecule antagonists of the thyroid receptor (TR) signaling pathway - cell viability counter screen (AID 743064). Also: nearly all actives have a fitted effect of over 50% in size. Also: potency is read from the fitted curve at half-maximal effect. In short, it runs like this:
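Fluorescence from CellTiter-Fluor, added after 23.5 h exposure at 37 °C, reported viability of GH3.TRE-Luc cells co-treated with compound and 1 nM T3. Measured in the same wells as the luciferase TR readout.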

Inconclusive results are not listed. Active and inactive are the calls of the source. Unless noted, calls follow the shape of the dose curve; as a rule, active = well fitted curve in the direction sought with a large enough effect in the repeat runs; inconclusive = weak or mixed curves; inactive = no such curve, though single readings can be large; an effect the other way counts as inactive or inconclusive.

Take `Cc1cc(C)cc(N)c1`: the Potency entry in [1], in [2], in [3], in [4], in [5] and in [8] was “inactive” in each case. Moreover, the Potency result in assay [9] and in assay [10] was “inactive” throughout. Further, the result in assay [6] and in [7] was inactive.

For the compound `O=C(O)c1cccc(-c2noc(-c3ccccc3F)n2)c1`, the Potency entry in assay [1], in assay [2], in assay [3], in [4], in assay [5] and in assay [8] was “inactive” each time.

On to `C[C@@]12CCC[C@H]1[C@@H]1CC[C@H]3C[C@@H](O)CC[C@]3(C)[C@H]1CC2`, for which the Potency entry in assay [1], in [2], in assay [3], in assay [4], in assay [5] and in assay [8] was “inactive” in each case. The Potency entry in assay [10] is “inactive”.

As for `CCC(OCCCOC)OC(C)=O` (centres undefined), the Potency result in [1], in [2], in assay [3], in assay [4], in assay [5] and in assay [8] was “inactive” in each case. Moreover, in assay [10], the Potency result was “inactive”.

Take `Cc1[nH]cnc1CN1CCc2c(c3ccccc3n2C)C1=O`: the Potency result in assay [1], in [2], in assay [3], in assay [4], in [5] and in [8] was “inactive” each time.

Consider `C=C(C)C(=O)OCCOCCOC(=O)C(=C)C`, for which the Potency result in assay [1], in [2], in assay [3], in [4], in assay [5] and in assay [8] was “inactive” in each case. Further, the Potency result in assay [10] is “inactive”.

Consider `CN1C(=O)OC(C)(C)C1=O`, for which the Potency entry in assay [1], in [2], in assay [3], in assay [4], in assay [5] and in [8] was “inactive” in each case. The Potency entry in [10] is “inactive”.

As for `CC(=O)OCC[N+](C)(C)C`, the Potency result in assay [1], in [2], in assay [3], in assay [4], in [5] and in assay [8] was “inactive” throughout. Further, the Potency result in [10] was “inactive”.

Turning to `CCc1ccccc1`, the Potency entry in [1], in [2], in [3], in assay [4], in assay [5] and in [8] was “inactive” in each case.

In the case of `CO[C@]1(NC(=O)CSC(F)F)C(=O)N2C(C(=O)O)=C(CSc3nnnn3CCO)CO[C@H]21`, the Potency entry in [1], in assay [2], in assay [3], in assay [4], in [5] and in [8] was “inactive” in each case. Also, the Potency result in assay [10] was “inactive”.

Turning to `O=C(Nc1cccc2c(=O)cc(-c3nn[nH]n3)oc12)c1ccc(OCCCCc2ccccc2)cc1`, the Potency entry in assay [1], in assay [2], in [3], in assay [4], in assay [5] and in [8] was “inactive” throughout. Moreover, the Potency result in assay [10] is “inactive”.

Take `COc1ccccc1N1CCN(CCCCNC(=O)c2ccc(-c3ccc(C(C)=O)cc3)cc2)CC1`: the Potency result in [1], in assay [2], in assay [3], in assay [4] and in assay [5] was “inactive” throughout.

For the compound `CCC(C)COC(C)=O` (centres undefined), the Potency entry in assay [1], in assay [2], in [3], in assay [4], in assay [5] and in assay [8] was “inactive” each time. For the same compound, the Potency result in assay [10] was “inactive”.

Consider `Nc1ncnc2c1ncn2[C@H]1CC[C@@H](CO)O1`, for which the Potency result in [1], in [3], in assay [5], in assay [8] and in assay [10] was “inactive” in each case. Moreover, the Potency in assay [2] is 26.6 µM (active); in assay [4] it was 23.7 µM (active).

In the case of `CN1CCCC(CC2c3ccccc3Sc3ccccc32)C1` (centres undefined), the Potency result in [1] and in assay [8] was “inactive” in each case. Also, the Potency was 5.07 µM (active) in assay [2], 7.17 µM (active) in [3], 8.04 µM (active) in [4] and 9.02 µM (active) in assay [10].

`Nc1nnc(-c2ccc([N+](=O)[O-])o2)o1`: the Potency result in assay [1] was “inactive”. The Potency was 24.3 µM (active) in assay [2]; 19.3 µM (active) in assay [3]; 19.3 µM (active) in assay [4]; 61.1 µM (active) in assay [8]; 61.1 µM (active) in assay [10].

`Nc1ccc(N=Nc2ccccc2)c(N)c1`: the Potency entry in [1], in assay [5] and in [8] was “inactive” in each case. The Potency in assay [2] was 53.3 µM (active); in assay [3], 53.3 µM (active); in assay [4], 59.8 µM (active); in assay [10] it was 53.3 µM (active).

For the compound `CC(C)=CCC1C(=O)N(c2ccccc2)N(c2ccccc2)C1=O`, the Potency result in assay [1], in [5] and in assay [10] was “inactive” in each case. Moreover, the Potency in [2], in assay [3] and in assay [4] was 16.8 µM (active) in each case.

Consider `O=C1c2ccccc2C(=O)N1CCc1noc(-c2ccc(CN3CCCCCC3)s2)n1`, for which the Potency result in assay [1] and in assay [8] was “inactive” throughout. The Potency is 49.9 µM (active) in assay [2], 39.7 µM (active) in assay [3] and 39.7 µM (active) in [4].

Take `CCOC(=O)OC(C)OC(=O)[C@@H]1N2C(=O)[C@@H](NC(=O)[C@H](N)c3ccccc3)[C@H]2SC1(C)C` (some centres undefined): the Potency entry in [1], in assay [2], in assay [3], in assay [4], in [8] and in assay [10] was “inactive” each time.

Turning to `CC1(C)[C@H](C(=O)O)N2C(=O)C[C@H]2S1(=O)=O`, the Potency result in [1], in assay [2], in assay [3], in assay [4], in assay [5] and in assay [8] was “inactive” throughout. The Potency result in [10] is “inactive”.

Turning to `OCCOCC#CCOCCO`, the Potency entry in assay [1], in assay [2], in assay [3], in assay [4], in assay [5] and in assay [8] was “inactive” throughout. The Potency result in [10] was “inactive”.

`OCCN1CCN(CCCN2c3ccccc3Sc3ccc(Cl)cc32)CC1`: the Potency entry in [1] and in assay [8] was “inactive” in each case. In addition, the Potency in [2] is 3.59 µM (active); in assay [3], 2.85 µM (active); in [4], 4.52 µM (active); in assay [5] it was 4.56 µM (active); in assay [10], 3.59 µM (active).

Turning to `COc1ccccc1Oc1c(NS(=O)(=O)c2ccc(C(C)(C)C)cc2)nc(-c2ncccn2)nc1OCCO`, the Potency entry in assay [1], in assay [2], in assay [3], in assay [4], in assay [5] and in assay [8] was “inactive” each time. Also, the Potency entry in assay [10] was “inactive”.

Take `Cc1cc(C)c(N)cc1C`: the Potency entry in assay [1], in [2], in [3], in [4], in [5] and in assay [8] was “inactive” each time. Further, the Potency result in assay [10] was “inactive”.

`COc1ccccc1N1CCN(CC(O)COc2cccc3ccccc23)CC1` (centres undefined): the Potency result in [1] and in [8] was “inactive” in each case. The Potency was 23.7 µM (active) in [2], 29.8 µM (active) in assay [3], 29.8 µM (active) in assay [4] and 26.6 µM (active) in [10].

Regarding `CN1C(=O)N(c2ccccc2Br)Cc2cnc(Nc3ccc4c(c3)OCC(CO)O4)nc21` (centres undefined), the Potency in [1] is 13.8 µM (active); in assay [2] it was 7.7 µM (active); in assay [3] it was 9.69 µM (active); in [4], 6.86 µM (active); in assay [5], 43.6 µM (active); in assay [10], 54.5 µM (active).

The values are drawn from PubChem BioAssay (Tox21).
